Assay outcomes (PubChem)
Only some compounds are listed: those with a hit (about 1.6% of all), similar ones and a draw of the others.
pAkt inh = HTS Assay for Inhibitors of Akt Phophorylation: Primary Screen. activity change, % for hits at 50 µM. 360,000 compounds, 0.32% hits. Neuro2A IGF-stimulated pAkt S473 HTRF, 20 min; active compounds read low; in the data active = activity change below about -80%; inconclusive = mostly about -51% to -80%
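Single-point screen (50 µM final compound) in Neuro2A cells stimulated 20 min with 6 nM IGF at 37 deg C. After lysis, Ser473-phosphorylated Akt read by HTRF (ex 330 nm, em 615/665 nm) as the 665/615 ratio.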
gsp ag = qHTS for Agonist of gsp, the Etiologic Mutation Responsible for Fibrous Dysplasia/McCune-Albright Syndrome: qHTS; gsp mutant cells, cAMP HTRF, 30 min; Potency, µM (titrated, usually from 76.9 µM), actives largely listed as activators; 340,000 compounds, 0.13% hits; active = well fitted activation curve with a large enough effect; inconclusive = small, poorly fitted or top-dose-only effect, or another doubt; inactive = no such curve, though single readings can be large or run the other way; cell line not stated here;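 note: phosphodiesterase inhibitor Ro 20-1724 added with compounds to block cAMP breakdown; nearly all actives have a fitted effect of over 60% in size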
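Cells stably selected in G418 were plated at 2000/well, grown 16-24 hr, then given compounds in DMSO with the PDE inhibitor […] (300 uM solution added) for 30 min at 37C; cAMP was read by HTRF.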
hERG WT inh = qHTS for Inhibitors of KCHN2 3.1: Wildtype qHTS; Voltage-gated inwardly rectifying potassium channel KCNH2 (Homo sapiens), Q12809; U2OS, BacMam KCNH2, thallium flux FluxOr; active compounds read low; activity change, % at 1.84 µM; 340,000 compounds, 0.37% hits; AID 720551, 2013;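 active = maximum activity change below -70%; inconclusive = maximum activity change between -70% and -50%; inactive = maximum activity change above -50%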
Target sequence (Q12809 whole entry, looked up): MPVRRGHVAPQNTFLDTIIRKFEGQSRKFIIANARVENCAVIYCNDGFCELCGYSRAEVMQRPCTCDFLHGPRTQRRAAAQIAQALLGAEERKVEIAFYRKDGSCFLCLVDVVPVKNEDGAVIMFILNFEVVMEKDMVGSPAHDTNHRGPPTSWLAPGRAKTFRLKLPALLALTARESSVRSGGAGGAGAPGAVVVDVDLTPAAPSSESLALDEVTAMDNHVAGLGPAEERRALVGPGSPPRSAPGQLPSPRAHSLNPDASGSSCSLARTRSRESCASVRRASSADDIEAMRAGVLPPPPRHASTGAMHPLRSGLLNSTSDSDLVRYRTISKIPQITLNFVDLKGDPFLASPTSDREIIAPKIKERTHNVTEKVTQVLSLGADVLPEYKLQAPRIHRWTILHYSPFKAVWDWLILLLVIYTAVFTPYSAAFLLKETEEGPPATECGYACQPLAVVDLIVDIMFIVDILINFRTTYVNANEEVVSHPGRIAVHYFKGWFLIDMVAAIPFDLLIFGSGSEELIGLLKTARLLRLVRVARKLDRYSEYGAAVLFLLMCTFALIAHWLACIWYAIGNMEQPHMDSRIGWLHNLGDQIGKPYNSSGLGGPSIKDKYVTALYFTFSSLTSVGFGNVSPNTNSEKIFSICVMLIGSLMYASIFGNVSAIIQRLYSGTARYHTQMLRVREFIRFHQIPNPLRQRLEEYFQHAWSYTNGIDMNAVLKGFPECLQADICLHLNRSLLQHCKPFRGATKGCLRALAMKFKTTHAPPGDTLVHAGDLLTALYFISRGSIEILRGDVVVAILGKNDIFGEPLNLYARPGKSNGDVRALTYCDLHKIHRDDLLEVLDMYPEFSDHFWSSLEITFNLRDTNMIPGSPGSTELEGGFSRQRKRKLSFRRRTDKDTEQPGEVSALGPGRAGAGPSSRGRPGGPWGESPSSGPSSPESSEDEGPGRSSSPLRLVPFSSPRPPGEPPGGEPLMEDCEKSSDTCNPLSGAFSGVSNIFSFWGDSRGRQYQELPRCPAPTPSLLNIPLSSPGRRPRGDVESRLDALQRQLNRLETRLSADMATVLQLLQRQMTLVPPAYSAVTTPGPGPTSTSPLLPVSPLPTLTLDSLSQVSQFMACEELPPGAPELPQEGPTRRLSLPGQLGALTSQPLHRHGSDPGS
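U2OS cells transduced with wild-type KCNH2 virus are loaded with FluxOr dye for 45 min, and thallium flux is measured in kinetic reads before and after stimulation buffer. Rate constants are normalized to DMSO controls.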
Glioma ERSR ind = qHTS for Inducers of the Endoplasmic Reticulum Stress Response (ERSR) in Human Glioma: qHTS; U87-MG GRP78 promoter luciferase reporter, 16 h; Potency, µM, most hits filed as activators; 420,000 compounds, 0.02% hits; active = well fitted activation curve with a large enough effect; inconclusive = small, poorly fitted or top-dose-only effect; inactive = no such curve, though single readings can be large or run the other way; note: series mostly up to about 76 µM; nearly all actives have a fitted effect of over 35% in size
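Stably transfected U87-MG glioma cells carrying a GRP78-based luciferase sensor; 16 h compound incubation. Luminescence end-point read 10 min after Bright-Glo addition at room temperature.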
gsp antagonist = qHTS for Antagonists of gsp, the Etiologic Mutation Responsible for Fibrous Dysplasia/McCune-Albright Syndrome: qHTS; gsp-mutant cells, cAMP HTRF, 30 min; Potency, µM (highest dose often 76.9 µM), hits mostly inhibitors; 340,000 compounds, 0.4% hits; AID 624288, 2012; calls by dose curve; cell line not stated here;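 note: intracellular cAMP measured with PDE inhibitor Ro 20-1724 present during compound exposure; nearly all actives have a fitted effect of over 65% in size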
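HTRF cAMP read-out (cAMP-d2 plus anti-cAMP antibody-K in lysis buffer, 30 min RT). Before lysis, cells are exposed to compounds with […] for 30 min at 37C in DPBS containing Ca/Mg, BSA and Tween 20.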
KCNH2 3.1 inh = qHTS for Inhibitors of KCHN2 3.1: Mutant qHTS; 340,000 compounds, 0.95% hits; activity change, % (tested at about 1.8 µM); AID 720553, 2013; U2OS KCNH2 3.1, thallium flux FluxOr; active compounds read low; Potassium voltage-gated channel subfamily H member 2, brain isoform KCNH2 3.1 (human);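 active = maximum activity change below -70%; inconclusive = maximum activity change from -70% to -50%; inactive = maximum activity change above -50%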;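 note: thallium influx rate constant from kinetic fluorescence after stimulation buffer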
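Measured as rate of thallium-driven FluxOr signal in transduced U2OS cells carrying the 3.1 channel, read kinetically for 2 min upon stimulation; values are rate constants scaled to DMSO control wells.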
Of the large screens only hits and unclear results are named; the others gave an inactive call.

CCCCCC(=O)NC(=S)Nc1ccc(N2CCCCC2)c(Cl)c1	gsp ag inconclusive
C[C@H](/C=C/[C@H](C)C(C)(C)O)[C@H]1CC[C@H]2/C(=C/C=C3C[C@@H](O)C[C@H](O)C3)CCC[C@]12C	none (no result: pAkt inh, gsp ag, hERG WT inh, gsp antagonist, KCNH2 3.1 inh)
CN(C)S(=O)(=O)n1cnc([C@H]2c3c(ncn3Cc3ccccc3)C[C@H]3COC(=O)[C@@H]32)c1	gsp antagonist 50µM
c1ccc(N2CCN(c3nc(NCc4ccco4)c4ccccc4n3)CC2)cc1	gsp ag inconclusive, hERG WT inh -81, KCNH2 3.1 inh -104
Cc1nnc(N2CCCC(C(=O)NCc3ccc(OC(C)C)cc3)C2)c2nn(-c3ccccc3)c(C)c12 (stereo not given)	gsp antagonist inconclusive, KCNH2 3.1 inh -82
Cc1cccnc1NC(=O)c1ccc(Cl)c(S(=O)(=O)N2CCCCCC2)c1	none
Cc1cccc(OCC(=O)NNc2c3ccccc3nc3ccccc23)c1	gsp antagonist 22µM
NC(=S)n1[nH]c(-c2ccc([N+](=O)[O-])cc2)c(N=Nc2cccc(Cl)c2)c1=O	gsp antagonist 25.1µM
N#CC(C#N)=C(Nc1ccc(F)cc1)SCc1cccc(F)c1	gsp antagonist 32µM
O=C(NCCc1ccccc1)c1ccc(-c2ccc(F)cc2)o1	none
COc1ccccc1CN1CCOc2ccc(CN3CCC(Oc4cccnc4)CC3)cc2C1	none (no result: pAkt inh, gsp ag, hERG WT inh, gsp antagonist, KCNH2 3.1 inh)
COC(=O)CN1C(c2ccc(OC)cc2)=Nc2ccc(Cl)cc2C1c1ccccc1 (stereo not given)	KCNH2 3.1 inh -96
CC(=O)N1CCCc2cc(S(=O)(=O)N3CCCC(C(=O)N4CCN(c5ccccc5)CC4)C3)ccc21 (stereo not given)	gsp antagonist 35µM
Cc1ncoc1C(=O)N1CCOc2ccc(CN3CCC(Oc4cccnc4)CC3)cc2C1	none (no result: pAkt inh, gsp ag, hERG WT inh, gsp antagonist, KCNH2 3.1 inh)
Cc1nc(C)c(-c2csc(Nc3ccccn3)n2)s1	none
N#Cc1ccc(/C=C2/C=Cc3ccccc32)cc1	none (no result: pAkt inh, gsp ag, hERG WT inh, gsp antagonist, KCNH2 3.1 inh)
COc1ccc(CCNc2oc(COc3ccccc3)nc2C#N)cc1	none
CCCCOC(=O)c1cccc(NC(=O)CC)c1	pAkt inh -112.3%
O=P(CCCCCCCCCP(=O)(c1ccccc1)c1ccccc1)(c1ccccc1)c1ccccc1	gsp antagonist 40µM
O=C(CCNS(=O)(=O)c1ccc(Br)cc1)NC1CCCCC1	none
CN1/C(=C\C(=O)c2cccs2)Sc2ccccc21	pAkt inh -104%
Cc1cnc(-n2ncc(C(=O)NCCN3CCOCC3)c2C2CC2)nc1-c1cccs1	none (no result: pAkt inh, gsp ag, hERG WT inh, gsp antagonist, KCNH2 3.1 inh)
CCOC(=O)C(=CNc1cc(C)nn1-c1ccccc1)C(=O)OCC	gsp antagonist inconclusive
O=C(CCl)Nc1ccccc1C(=O)NCc1ccccc1	KCNH2 3.1 inh -109
COc1ccc(N(CC(O)Cn2c(C)nc3ccccc32)S(=O)(=O)c2ccc(C)cc2)cc1 (stereo not given)	hERG WT inh inconclusive, KCNH2 3.1 inh -102
CN1C[C@@H]2C(c3ccccc3)C3(c4ccccc4)CC2(C3)[C@H]1c1ccccc1 (stereo not given in full)	none (no result: gsp ag)
CCOc1ccccc1-c1nc(C(N)=O)c2[nH]c(=O)n(-c3ccc(F)cc3)c2n1	KCNH2 3.1 inh -84
COc1cccc(C(=O)N2CCCC(c3nc(SCCN4CCOCC4)ncc3C)C2)c1 (stereo not given)	none (no result: pAkt inh, gsp ag, hERG WT inh, gsp antagonist, KCNH2 3.1 inh)
CCCc1cc(=O)[nH]c(SCC(N)=O)n1	pAkt inh -125%
COC(=O)c1cccc(C23CC4(C2)[C@H](CN(C)[C@@H]4c2ccccc2)C3c2ccc(C(F)(F)F)cc2)c1 (stereo not given in full)	none
Cc1ccc(OCC(=O)N2CCN(c3nnc(-c4ccc(C)cc4)c4ccccc34)CC2)cc1	gsp antagonist 35µM
CCCc1nc(SCC(=O)Nc2ccccc2)c2c(=O)n(C)c(=O)n(C)c2n1	none
COc1ccc2c(c1)OC[C@H]1[C@H]2N2C(=O)CN(Cc3ccc(C)cc3)C(=O)[C@@]2(C)[C@H]1c1ccccc1	KCNH2 3.1 inh -89
O=C(O)CC/C(=N\Nc1ccc([N+](=O)[O-])cc1)c1ccccc1	gsp antagonist 32µM
COc1cccc(C(=O)Nc2ccc(NC(=O)c3ccco3)c(Cl)c2)c1	none
COc1ccc2nc3oc(C(=O)NCCCOC(C)C)cc3cc2c1	gsp ag inconclusive, gsp antagonist 50µM
COc1cccc(CN2C(=O)NC(C)(C3CCN(Cc4cnn(C)c4C)CC3)C2=O)c1OC (stereo not given)	none (no result: pAkt inh, gsp ag, hERG WT inh, gsp antagonist, KCNH2 3.1 inh)
C1CCc2nnc(-c3nnc4n3CCCCC4)n2CC1	none
COc1cccc(OC)c1CN1CCC2(CCC(CNC(=O)c3ccccc3)O2)CC1 (stereo not given)	none (no result: pAkt inh, gsp ag, hERG WT inh, gsp antagonist, KCNH2 3.1 inh)
Cc1nc(N)sc1-c1csc(Nc2ccccn2)n1	pAkt inh -110%
Cc1cc(C)c(S(=O)(=O)N2CCN(C(=O)c3c(C)nn(-c4ccccc4)c3Cl)CC2)c(C)c1	gsp antagonist 25.1µM
Brc1cc(Br)c2ncnc(N3CCCCC3)c2c1	pAkt inh -82%, gsp ag 14µM
COC(=O)[C@H](C)NC(=O)NCc1ccc(F)cc1	pAkt inh -82%
CC1(C)CC(=O)C2=C(C1)NC1=C(C(=O)c3ccccc31)C2c1ccccc1 (stereo not given)	gsp ag inconclusive
COc1cc(C2C(C#N)=C(N)N(Nc3ccccc3)C3=C2C(=O)CC(C)(C)C3)ccc1OCc1cccc(F)c1 (stereo not given)	pAkt inh -91.9%
